Sampled rows, rich in hits. Any-hit rate of the full collection: about 12%.
Cycloheximide cs: affects cycloheximide protein synthesis inhibition readout, counter-screen | hit rate 12% among 300,000 | max response, % | cell reporter, cycloheximide protein synthesis inhibition counterscreen; in the data active = max response mostly above about 13%, no sharp cut-off; inactive = mostly below about 14%; note: read at 38.3 µM for the half of the compounds with a filed dose; 0% is about no effect
FMDV inh: blocks foot and mouth disease virus; FMDV antiviral cell-based qHTS; AID 1159524; Potency, µM (doses to about 57.9 µM), without a hit: top-dose activity change, negative = inhibition, most hits filed as inhibitors; hit rate 1.2% among 410,000; calls by dose curve; tested in HEK293T cells; note: read-out not given here; potency is the fitted concentration of half-maximal effect; % is set by controls: 0 for no effect and ±100 for the full control effect; nearly all actives have a fitted effect of over 45% in size
Shiga inhibitor: inhibitors of Shiga toxin in Vero cells | Vero cells, Shiga toxin protein synthesis inhibition reporter | inhibition, % at 38.7 µM | hit rate 9.2% among 290,000; in the data active = inhibition mostly above about 28%, no sharp cut-off; inactive = mostly below about 43%; note: 0% is about no effect
Sm TGR inh: blocks Schistosoma mansoni thioredoxin glutathione reductase; hit rate 3% among 360,000; Potency, µM (titrated, usually from 114 µM), inactives show at the highest dose activity change, negative = inhibition, usual class: inhibitors; purified TGR, DTNB reduction, TNB absorbance 405 nm; active = well fitted inhibition curve with a large enough effect; inconclusive = small, poorly fitted or top-dose-only effect; inactive = no such curve, though single readings can be large or run the other way; note: potency is the fitted concentration of half-maximal effect; % is set by controls: 0 for no effect and ±100 for the full control effect; nearly all actives have a fitted effect of over 60% in size
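TGR 20 nM + NADPH 100 uM (dispensed conc.), cpd preinc 15 min RT; start with NADPH (500 uM addition) then DTNB (15 mM addition). Kinetic TNB absorbance, 405 nm filter. Four-parameter Hill fit across titration.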
Numbers without * were called inactive; u = inconclusive; x = not tested or not shown; [ ] = another dose, or the depositor's remark.

SMILES | Cycloheximide cs | FMDV inh | Shiga inhibitor | Sm TGR inh
CCN(C(=O)Cn1c(C(=O)OC)cc2oc3ccccc3c21)c1cccc(C)c1 | x | u | x | 1.5%
CCc1cccc(CC)c1NC(=O)Cn1c(-c2ccccc2Cl)nc2ccccc21 | 22.3* | 48.5% | 37.2* | 2.6%
COc1cccc(/C=C/c2nc(C#N)c(N3CCC(C(N)=O)CC3)o2)c1 | x | 5.7% | x | 3.3%
CC1(C)Cc2c(sc3nc(-c4cc5ccccc5o4)n(N)c(=O)c23)CO1 | 19.1* | 0.0% | 41.9 | 2.8%
CC(C)c1ccc(NC(=O)Cn2c(=O)n(Cc3nc(-c4ccccc4)no3)c(=O)c3cc4c(cc32)OCO4)cc1 | x | -4.7% | x | -1.2%
Cc1ccc(S(=O)(=O)c2nnn3c2nc(NC(C)C)c2sccc23)cc1 | x | -15.4% | x | -2.3%
CC(C)c1cc(C(=O)NC2CCCCC2)no1 | 35.4* | 52.6% | 10.7* | -1.0%
CCOC(=O)c1cccc(NC(=O)CCc2c(C)nc3c4cccnc4nn3c2C)c1 | x | u | x | 5.2%
CC1CCc2c(C(=O)NCc3ccco3)csc2C1 (stereo unspecified) | 16.6* | 26.2% | 48.2 | -8.9%
Cn1nc(-c2ccccc2)nc1-c1ccccc1 | x | 67.7% | x | -0.6%
Cc1ccc(NC(=O)C(=O)NCC(c2ccc3c(c2)OCO3)N2CCOCC2)cc1C (stereo unspecified) | x | -17.6% | x | 16.5%
Cc1ccc(C(=O)Nc2ccc(N3CCN(C)CC3)cc2)cc1C | 32.0* | 9.9% | 79.9* | -6.8%
Nc1ccc2oc(-c3ccc4nc[nH]c4c3)nc2c1 | 16.4* | -19.0% | 26.9 | 1.6%
CC(=O)Nc1ccc(NC(=O)CSc2ccc(-c3ccco3)nn2)cc1 | -2.0 | -4.9% | 8.2 | 8.91µM*
Cc1cc(Nc2ccc(Cl)cc2)n2ncnc2n1 | 0.7 | 4.5% | -7.1 | -5.8%
CCn1cc(S(=O)(=O)c2cccc(C)c2)c(=O)c2cc(F)c(N3CCN(c4ccccc4)CC3)cc21 | x | -1.4% | x | 0.8%
COc1ccc(C(=O)Nc2ccc3c4c(cccc24)CC3)cc1 | 32.0* | 40.2% | 72.7 | 9.6%
OCCSc1ncnc2c1oc1ccccc12 | 21.8* | 10.1% | 63.1* | 3.2%
Cc1nn2c(NCCCN(C)C)c3c(nc2c1-c1ccccc1)CCC3 | -3.5 | -5.7% | -22.4 | -9.7%
CC(=O)N(c1nnc(-c2ccc(C)cc2)s1)C1CCCC1 | 28.3* | 28.0% | 26.1* | u
CCC(Sc1nc2ccccc2c2nc(-c3ccccc3)nn12)C(=O)Nc1cccc(OC)c1 (stereo unspecified) | x | -21.4% | x | 1.6%
Cc1ccc2c(=O)c(C(=O)c3cccc(Cl)c3)cn(CC(=O)NC3CCCCC3)c2n1 | x | -13.5% | x | -2.4%
Cc1ccc(N2CCN(/N=C/c3cccnc3)CC2)cc1 | 8.0 | -14.7% | 6.9 | 3.8%
COc1ccc(NC(=O)CSc2ccc(-c3cccs3)nn2)cc1 | x | u | x | 7.6%
Cc1ccc(N/C=C(/C#N)c2ccsc2)cc1 | 41.0* | 10.4% | 131.8* | -1.0%
SMILES | Cycloheximide cs | FMDV inh | Shiga inhibitor | Sm TGR inh
O=C(Cn1c(=O)n(-c2ccc(F)cc2)c(=O)c2sc3ccccc3c21)NC1CCCCC1 | x | -1.0% | x | 8.1%
COc1cc(C(=O)O)cc(NC(=O)c2ccco2)c1OC | -4.3 | -0.3% | -9.5 | 10.6%
OCCCn1c(-c2ccccc2)csc1=Nc1ccccc1 | 32.0 | u | 72.9* | 3.5%
CC(C)(C)C(=O)[C@@H]1[C@@H]2C(=O)N(c3ccc4c(c3)OCCO4)C(=O)[C@@H]2C2c3ccccc3C=CN21 (stereo partly specified) | 15.7* | -16.9% | 20.5 | -25.6%
CCCCNC(=O)NS(=O)(=O)c1ccc(CO)cc1 | -10.1 | x | -15.0 | x
COC(=O)c1cccc(NC(=O)COC(=O)CSc2nc(C)cc(C)n2)c1 | 0.3 | -5.1% | -16.7 | 3.6%
Cc1nc2c(c(C)c1CCC(=O)NCc1ccc(Cl)cc1)c(=O)n(C)c(=O)n2C | x | -7.7% | x | -1.4%
O=C(c1ccc(-n2cccn2)cc1)N1CCc2ccccc2C1 | 24.3* | 11.4% | 33.6 | 4.3%
O=c1c(=Nc2ccccc2O)c(=O)c2ccccc12 | 21.5* | 29.1% | 108.5* | 0.3%
COc1ccc(C(=O)c2cnc3ccc(C)cc3c2S(=O)(=O)c2ccccc2)cc1 | x | 12.6% | x | -2.9%
Cc1cc2cc(CN(CCCO)S(=O)(=O)c3cccc4nsnc34)c(=O)[nH]c2cc1C | 0.9 | -15.9% | -1.5 | -7.8%
O=c1c(C(c2nnnn2C2CCCCC2)N2CCCCC2)coc2ccc(Cl)cc12 (stereo unspecified) | -1.1 | 13.5% | 10.2 | 28.2µM*
COCC(=O)Nc1nc2n(n1)C(c1ccc(Cl)cc1)CC(c1ccc(OC)cc1)N2 (stereo unspecified) | -2.1 | u | -8.0 | 25.1µM*
O=C(NNC(=O)c1ccccc1Br)c1ccc(Cl)cc1 | 5.8 | x | 21.0 | -19.0%
CCOc1cc(-c2ccc(OC(=O)c3ccccc3F)cc2)cc(=O)c2c(C)oc(C)c12 | x | u | x | -15.5%
Cc1c(C(=O)Nc2ccccc2)sc2nc(-c3ccccc3)cn12 | 38.7* | -12.7% | 61.0* | 2.3%
COc1ccc(S(=O)(=O)N(CCc2ccccc2)CC(=O)NCc2ccccc2)cc1OC | x | 24.7% | x | -0.7%
FC(F)(F)c1cccc(N2Cc3ccccc3C2)c1 | 19.8* | 37.3% | 36.8* | -14.9%
Cc1ccc(/C=N\NC(=O)c2csnn2)cc1 | 30.0* | -35.0% | 98.2* | -22.5%
CCCn1nnc(NC(=O)c2ccc(OC)cc2)n1 | 37.2* | 42.2% | 43.3 | -1.1%
COc1cccc(C(=O)Nc2cccc(OCc3cc(=O)n4cc(C)ccc4n3)c2)c1 | x | -0.7% | x | -3.9%
Cc1ccn2cc(-c3cccc(NC(=O)c4cccs4)c3)nc2c1 | 22.2* | 13.6% | 36.3 | 0.6%
COCCN1CCN(C(=O)c2cnn(-c3nccc(-c4ccccc4F)n3)c2-c2ccco2)CC1 | x | 0.0% | x | x
COC(=O)c1ccc(NC(=O)Nc2ccccc2C)cc1 | 23.3* | 22.8% | 73.0* | -1.1%
COc1ccc(C(=O)COC(=O)c2ccccc2O)c(OC)c1 | x | 39.6% | x | 2.1%
SMILES | Cycloheximide cs | FMDV inh | Shiga inhibitor | Sm TGR inh
COc1cccc(N2C(=O)/C(=C/c3ccc(C)o3)C(=O)NC2=S)c1 | 0.6 | 17.8µM* | 12.1 | 1.78µM*
CCOc1ccccc1N(CC(=O)N(C)Cc1ccccc1)S(=O)(=O)c1ccccc1 | 26.1 | 1.1% | 57.7* | -17.3%
Cc1csc(NC(=O)c2cccs2)n1 | 54.5* | 29.9% | 100.4* | 4.9%
O=C(Cn1nc2c(cc1=O)CCCC2)NCc1ccccc1 | x | 23.9% | x | 7.5%
CC(C)(Oc1ccc(Cl)cc1)C(=O)Nc1nnc2n1CCS2 | x | 0.1% | x | 0.9%
O=C(Cl)COCc1ccccc1 | -6.3 | x | -4.6 | x
CCOC(=O)C1CCCN(/C=C2\SC(=S)N(CC)C2=O)C1 (stereo unspecified) | 7.9* | -11.2% | 15.6 | 0.2%
O=c1/c(=C\c2ccc3c(c2)OCO3)sc2n1CCCN=2 | 28.3* | -0.7% | 50.2* | -0.2%
CC(=O)c1ccc(F)c(-c2cc(C)cc3c2OC(CNC(=O)c2cccnc2)C3)c1 (stereo unspecified) | x | -3.5% | x | x
COc1ccc(Cl)cc1NC(=O)Cn1cnc2sc(C)c(S(=O)(=O)N3CCN(c4ccccc4OC)CC3)c2c1=O | x | -8.0% | x | -1.1%
CN(C)S(=O)(=O)c1ccc2c(c1)N(CC(=O)N1CCC(C(N)=O)CC1)CCS2 | x | -7.2% | x | 1.2%
Cc1cc(C)c(N=Cc2c(O)c3ccccc3oc2=O)c(C)c1 | 15.4* | 44.0% | x | 0.0%
CCCCOC(=O)c1ccc(NC(=S)NC(=O)c2c(Cl)cnn2CC)cc1 | 6.2 | -1.4% | 35.5 | 3.2%
COc1ccc(N(CC(=O)NCc2ccccc2Cl)S(=O)(=O)c2c(C)nn(C)c2C)cc1 | x | 15.7% | x | 0.2%
COc1ccc(C(=O)Nc2ccccc2C(=O)Nc2ccccc2C(=O)O)cc1 | 28.7* | 0.0% | x | -16.5%
Cc1cc(C)n2cc(CSc3nc4cc(Cl)ccc4o3)nc2n1 | -4.1 | u | -24.4 | -6.1%

Compound activity deposited in PubChem by National Center for Advancing Translational Sciences (NCATS).
